From article PMC12135187, “A role for pH dynamics regulating transcription factor DNA-binding selectivity”
Whole data set: some 1,100 sequences, median “relative enrichment” near 0.38, cut for the highest 2% near 0.66. The full list was thinned out, with the highest values kept by preference.

biological target: T1, FOXC2 DBD WT (UniProt Q99958 72-172); experiment: SELEX-seq (GST pull-down, four rounds, 16-nt random library); pH 7.0; 20 mM HEPES, 140 mM KCl, 0.05 mM TCEP-HCl, pH 7.0, room temperature, 30 min; 2.5 uM GST-FOXC2 DBD, 0.25 uM DNA library; high values mean tight binding; conditions: protein: recombinant; tags: N-terminal GST (pGEX-6P-2); dsDNA, one strand shown
T1 sequence: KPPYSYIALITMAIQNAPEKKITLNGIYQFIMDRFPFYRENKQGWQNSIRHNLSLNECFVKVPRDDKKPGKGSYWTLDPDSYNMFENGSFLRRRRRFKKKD
How it was run: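 GST-tagged FOXC2 DNA-binding domain (E. coli-expressed, glutathione-purified) was incubated with a DNA library carrying a 16 bp randomized region, at 0.25 μM DNA and 2.5 μM protein, for 30 min at RT in 20 mM HEPES, 140 mM KCl, 0.05 mM TCEP–HCl, pH 7. Complexes were captured on glutathione Sepharose beads, washed, heat-eluted and PCR-amplified over four rounds. Initial and selected libraries were Illumina MiniSeq sequenced. Relative enrichment came from the Bioconductor SELEX R package.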

| Sequence | binding signal |
| --- | --- |
| ATCCAT | 0.477 relative enrichment |
| CACTGC | 0.574 relative enrichment |
| ACAGAG | 0.418 relative enrichment |
| TGACAA | 0.337 relative enrichment |
| AGATTA | 0.329 relative enrichment |
| ATCTCT | 0.485 relative enrichment |
| TACCTC | 0.625 relative enrichment |
| CATACG | 0.448 relative enrichment |
| CTTCGT | 0.674 relative enrichment |
| AAAGTG | 0.343 relative enrichment |
| GTAAAC | 0.561 relative enrichment |
| AGAATG | 0.543 relative enrichment |
| CAGTAA | 0.415 relative enrichment |
| GAGTAA | 0.439 relative enrichment |
| TAATAA | 0.399 relative enrichment |
| AACGTC | 0.372 relative enrichment |
| CATAAG | 0.406 relative enrichment |
| AGTACT | 0.668 relative enrichment |
| TTCTTC | 0.673 relative enrichment |
| ACGATA | 0.322 relative enrichment |
| GAAATA | 0.451 relative enrichment |
| ATAAAC | 1 relative enrichment |
| AAGCTA | 0.297 relative enrichment |

| Sequence | binding signal |
| --- | --- |
| CTTCAT | 0.554 relative enrichment |
| CATAAA | 0.596 relative enrichment |
| ATAGCA | 0.284 relative enrichment |
| TTTCCC | 0.38 relative enrichment |
| AAATTC | 0.343 relative enrichment |
| TACCCT | 0.504 relative enrichment |
| TACGTA | 0.539 relative enrichment |
| ACCACT | 0.588 relative enrichment |
| AACAGG | 0.325 relative enrichment |
| TCTGTG | 0.32 relative enrichment |
| CTTACA | 0.35 relative enrichment |
| ACTCTC | 0.499 relative enrichment |
| CTCTTT | 0.469 relative enrichment |
| TAAGCA | 0.814 relative enrichment |
| AATAAT | 0.309 relative enrichment |
| TCAACT | 0.324 relative enrichment |
| CATGCA | 0.513 relative enrichment |
| TGCAAA | 0.311 relative enrichment |
| AACCAC | 0.351 relative enrichment |
| AGTACA | 0.385 relative enrichment |
| TCATTC | 0.646 relative enrichment |
| CATCGC | 0.711 relative enrichment |
| ACCATG | 0.559 relative enrichment |

| Sequence | binding signal |
| --- | --- |
| AAACGA | 0.433 relative enrichment |
| CAAACA | 0.57 relative enrichment |
| ATAAGA | 0.307 relative enrichment |
| CAAGCA | 0.489 relative enrichment |
| TTCTAC | 0.528 relative enrichment |
| GTGTCA | 0.372 relative enrichment |
| ATACGC | 0.457 relative enrichment |
| CTTTGA | 0.338 relative enrichment |
| TACGAA | 0.468 relative enrichment |
| ATTTGG | 0.408 relative enrichment |
| CTGCAT | 0.524 relative enrichment |
| AACTTC | 0.432 relative enrichment |
| AAATAT | 0.435 relative enrichment |
| CACTTC | 0.726 relative enrichment |
| CAAATC | 0.3 relative enrichment |
| TAAATA | 0.726 relative enrichment |
| AAGCAG | 0.486 relative enrichment |
| AATTCA | 0.336 relative enrichment |
| CATCCT | 0.605 relative enrichment |
| AATAAG | 0.686 relative enrichment |
| CGTCAT | 0.583 relative enrichment |
| ACTTCA | 0.453 relative enrichment |
| ATTGCC | 0.483 relative enrichment |

| Sequence | binding signal |
| --- | --- |
| TCTTTC | 0.55 relative enrichment |
| GCCATA | 0.387 relative enrichment |
| ACTGCT | 0.412 relative enrichment |
| ATTTAC | 0.56 relative enrichment |
| TATGAA | 0.387 relative enrichment |
| TCAATC | 0.416 relative enrichment |
| CACCTC | 0.731 relative enrichment |
| GAAAAA | 0.304 relative enrichment |
| ACAATA | 0.351 relative enrichment |
| GCTACA | 0.348 relative enrichment |
| TATAAA | 0.283 relative enrichment |
| CTCTTA | 0.325 relative enrichment |
| AAATCC | 0.354 relative enrichment |
| ATGTTC | 0.304 relative enrichment |
| TCCTAT | 0.313 relative enrichment |
| GCCAAT | 0.341 relative enrichment |
| CAACCA | 0.261 relative enrichment |
| GAAACA | 0.347 relative enrichment |
| TACTCC | 0.566 relative enrichment |
| AACTAT | 0.324 relative enrichment |
| TAAACA | 0.701 relative enrichment |
| GCAACA | 0.23 relative enrichment |
| CAGACT | 0.612 relative enrichment |

| Sequence | binding signal |
| --- | --- |
| CCTTCT | 0.774 relative enrichment |
| GACTTA | 0.52 relative enrichment |
| ACTAAT | 0.328 relative enrichment |
| AAAGTT | 0.3 relative enrichment |
| TGAACA | 0.291 relative enrichment |
| TCACAA | 0.332 relative enrichment |
| AAATAA | 0.891 relative enrichment |
| CCTCAT | 0.455 relative enrichment |
| AGGATA | 0.311 relative enrichment |
| CTACAC | 0.417 relative enrichment |
| CTTAAC | 0.232 relative enrichment |
| TACACC | 0.418 relative enrichment |
| AAAATA | 0.439 relative enrichment |
| AACTAC | 0.312 relative enrichment |
| TTCCTA | 0.364 relative enrichment |
| ATACTC | 0.432 relative enrichment |
| CAAATG | 0.327 relative enrichment |
| AACAAT | 0.374 relative enrichment |
| AGTTTA | 0.403 relative enrichment |
| TACGTC | 0.674 relative enrichment |
| TAATGA | 0.31 relative enrichment |
| CCCTTG | 0.444 relative enrichment |
